From PubChem BioAssay AID1159580 (chemical genetic matrix, 2015)
About 2,000 (36%) of roughly 5,500 compounds were called active. Roughly 18% stayed inconclusive and do not appear here. The list shows a part of the results. Unmarked numbers belong to inactive results. Cut-off read from the data, not from the text of the source: active = normalized growth mostly below about 0.91 (no sharp cut-off); inconclusive = no clear call, values can overlap the other calls; inactive = mostly above about 0.92.

Assay: chemical genetic growth profiling, strain panel (AID 1159580);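 note: tested at 20 µM; growth read once vehicle control cultures reached saturation at 30 °C; 1 = growth at the plate median or of vehicle wells; lower values mean less growth of the strain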
Details: growth OD
[1] = S. cerevisiae deletion strains, locus YAL013W, strain DEP1, hits give low values
[2] = S. cerevisiae deletion strains, locus YBR229C, strain ROT2, hits give low values
[3] = S. cerevisiae deletion strains, locus YDL101C, strain DUN1, hits give low values
[4] = S. cerevisiae deletion strains, locus YDR150W, strain NUM1, hits give low values
[5] = S. cerevisiae deletion strains, locus YEL061C, strain CIN8, hits give low values
[6] = S. cerevisiae deletion strains, locus YGR078C, strain PAC10, hits give low values
[7] = S. cerevisiae deletion strains, locus YHR030C, strain SLT2, hits give low values
[8] = S. cerevisiae deletion strains, locus YHR087W, strain rtc3, hits give low values
[9] = S. cerevisiae deletion strains, locus YJR043C, strain POL32, hits give low values
[10] = S. cerevisiae deletion strains, locus YJR075W, strain HOC1, hits give low values
[11] = S. cerevisiae deletion strains, locus YLR039C, strain RIC1, hits give low values
[12] = S. cerevisiae deletion strains, locus YLR058C, strain SHM2 (second series), hits give low values
[13] = S. cerevisiae deletion strains, locus YLR085C, strain ARP6, hits give low values
[14] = S. cerevisiae deletion strains, locus YLR262C, strain YPT6, hits give low values
[15] = S. cerevisiae deletion strains, locus YML094W, strain GIM5, hits give low values
[16] = S. cerevisiae deletion strains, locus YMR219W, strain ESC1, hits give low values
[17] = S. cerevisiae deletion strains, locus YMR263W, strain SAP30, hits give low values
[18] = S. cerevisiae deletion strains, locus YNL153C, strain GIM3, hits give low values
[19] = S. cerevisiae deletion strains, locus YNL298W, strain CLA4 (second series), hits give low values
[20] = S. cerevisiae deletion strains, locus YNL322C, strain KRE1, hits give low values
[21] = S. cerevisiae deletion strains, locus YNR030W, strain Alg12, hits give low values
[22] = S. cerevisiae deletion strains, locus YPL055C, strain LGE1, hits give low values
[23] = S. cerevisiae deletion strains, locus YPL241C, strain CIN2, hits give low values
[24] = S. cerevisiae deletion strains, locus YPR135W, strain CTF4, hits give low values
[25] = S. cerevisiae strains, strain wild type, hits give low values

## COc1ccc(CN(Cc2ccc(OC)cc2)C(=O)c2cccs2)cc1
[1]
  normalized growth: 0.976
[2]
  normalized growth: 0.974
S. cerevisiae deletion strains, locus YCL061C, strain MRC1, hits give low values
  normalized growth: 1.01
[3]
  normalized growth: 0.969
S. cerevisiae deletion strains, locus YDL134C, strain PPH21, hits give low values
  normalized growth: 0.974
[4]
  normalized growth: 0.98
[5]
  normalized growth: 0.974
[6]
  normalized growth: 1
S. cerevisiae deletion strains, locus YGR229C, strain SMI1, hits give low values
  normalized growth: 0.976
[7]
  normalized growth: 0.971
[8]
  normalized growth: 0.959
[9]
  normalized growth: 0.994
[10]
  normalized growth: 0.976
[11]
  normalized growth: 0.92
[12]
  normalized growth: 0.99
[13]
  normalized growth: 0.97
[14]
  normalized growth: 0.925
[15]
  normalized growth: 0.953
[16]
  normalized growth: 0.992
[17]
  normalized growth: 1.01
S. cerevisiae deletion strains, locus YMR307W, strain GAS1, hits give low values
  normalized growth: 0.812
S. cerevisiae deletion strains, locus YNL128W, strain TEP1, hits give low values
  normalized growth: 0.973
[18]
  normalized growth: 0.993
[19]
  normalized growth: 0.973
[20]
  normalized growth: 0.994
[21]
  normalized growth: 0.931
S. cerevisiae deletion strains, locus YOL006C, strain TOP1, hits give low values
  normalized growth: 0.95
[22]
  normalized growth: 0.945
[23]
  normalized growth: 0.995
[24]
  normalized growth: 0.952
[25]
  normalized growth: 0.976

## Nc1cc(-c2ccc(OC(F)(F)F)cc2)nn1-c1ccc(Cl)c(Cl)c1
S. cerevisiae deletion strains, locus YAR019C, strain CDC15, hits give low values
  normalized growth: 0.979
S. cerevisiae deletion strains, locus YBL105C, strain PKC1, hits give low values
  normalized growth: 1.01
S. cerevisiae deletion strains, locus YBR135W, strain CKS1, hits give low values
  normalized growth: 0.981
S. cerevisiae deletion strains, locus YBR136W, strain MEC1, hits give low values
  normalized growth: 1.02
S. cerevisiae deletion strains, locus YBR160W, strain CDC28, hits give low values
  normalized growth: 0.983
S. cerevisiae deletion strains, locus YDL017W, strain CDC7, hits give low values
  normalized growth: 0.994
S. cerevisiae deletion strains, locus YDL028C, strain MPS1, hits give low values
  normalized growth: 1.01
[3]
  normalized growth: 1
S. cerevisiae deletion strains, locus YDL108W, strain KIN28, hits give low values
  normalized growth: 1.01
S. cerevisiae deletion strains, locus YDL132W, strain cdc53, hits give low values
  normalized growth: 0.971
S. cerevisiae deletion strains, locus YDL214C, strain PRR2, hits give low values
  normalized growth: 0.565 (active)
S. cerevisiae deletion strains, locus YDR052C, strain DBF4, hits give low values
  normalized growth: 0.985
S. cerevisiae deletion strains, locus YDR054C, strain cdc34, hits give low values
  normalized growth: 0.904
S. cerevisiae deletion strains, locus YDR226W, strain ADK1, hits give low values
  normalized growth: 0.983
S. cerevisiae deletion strains, locus YDR477W, strain SNF1, hits give low values
  normalized growth: 0.487 (active)
S. cerevisiae deletion strains, locus YER123W, strain YCK3, hits give low values
  normalized growth: 0.249 (active)
S. cerevisiae deletion strains, locus YER133W, strain GLC7, hits give low values
  normalized growth: 0.577 (active)
S. cerevisiae deletion strains, locus YFL009W, strain cdc4, hits give low values
  normalized growth: 1.01
S. cerevisiae deletion strains, locus YFL029C, strain CAK1, hits give low values
  normalized growth: 0.969
S. cerevisiae deletion strains, locus YFR003C, strain YPI1, hits give low values
  normalized growth: 1
S. cerevisiae deletion strains, locus YFR019W, strain FAB1, hits give low values
  normalized growth: 0.574 (active)
S. cerevisiae deletion strains, locus YFR028C, strain CDC14, hits give low values
  normalized growth: 1
S. cerevisiae deletion strains, locus YGR040W, strain KSS1, hits give low values
  normalized growth: 0.488 (active)
S. cerevisiae deletion strains, locus YGR052W, strain FMP48, hits give low values
  normalized growth: 0.446 (active)
S. cerevisiae deletion strains, locus YGR092W, strain DBF2, hits give low values
  normalized growth: 0.388 (active)
[7]
  normalized growth: 0.317 (active)
S. cerevisiae deletion strains, locus YHR079C, strain IRE1, hits give low values
  normalized growth: 0.448 (active)
S. cerevisiae deletion strains, locus YHR082C, strain KSP1, hits give low values
  normalized growth: 0.521 (active)
S. cerevisiae deletion strains, locus YHR205W, strain SCH9, hits give low values
  normalized growth: 0.635
S. cerevisiae deletion strains, locus YIL147C, strain SLN1, hits give low values
  normalized growth: 1
S. cerevisiae deletion strains, locus YJL095W, strain BCK1, hits give low values
  normalized growth: 0.254 (active)
S. cerevisiae deletion strains, locus YJL157C, strain FAR1, hits give low values
  normalized growth: 0.706 (active)
S. cerevisiae deletion strains, locus YJR016C, strain ILV3, hits give low values
  normalized growth: 1
S. cerevisiae deletion strains, locus YJR066W, strain TOR1 (second series), hits give low values
  normalized growth: 0.589 (active)
S. cerevisiae deletion strains, locus YJR066W, strain TOR1, hits give low values
  normalized growth: 0.669
S. cerevisiae deletion strains, locus YKL048C, strain ELM1, hits give low values
  normalized growth: 0.752 (active)
S. cerevisiae deletion strains, locus YKL067W, strain YNK1, hits give low values
  normalized growth: 0.597 (active)
S. cerevisiae deletion strains, locus YKL101W, strain HSL1, hits give low values
  normalized growth: 0.268 (active)
S. cerevisiae deletion strains, locus YKL193C, strain SDS22, hits give low values
  normalized growth: 0.982
S. cerevisiae deletion strains, locus YKL203C, strain TOR2, hits give low values
  normalized growth: 0.454 (active)
S. cerevisiae deletion strains, locus YLR113W, strain HOG1, hits give low values
  normalized growth: 0.317 (active)
S. cerevisiae deletion strains, locus YLR133W, strain CKI1, hits give low values
  normalized growth: 0.644 (active)
S. cerevisiae deletion strains, locus YLR403W, strain SFP1, hits give low values
  normalized growth: 0.676
S. cerevisiae deletion strains, locus YML070W, strain DAK1, hits give low values
  normalized growth: 0.439 (active)
S. cerevisiae deletion strains, locus YMR001C, strain CDC5, hits give low values
  normalized growth: 0.999
S. cerevisiae deletion strains, locus YMR205C, strain PFK2 (second series), hits give low values
  normalized growth: 0.605 (active)
S. cerevisiae deletion strains, locus YMR277W, strain FCP1, hits give low values
  normalized growth: 0.993
S. cerevisiae deletion strains, locus YNL006W, strain LST8, hits give low values
  normalized growth: 1
S. cerevisiae deletion strains, locus YNL020C, strain ARK1, hits give low values
  normalized growth: 0.53 (active)
S. cerevisiae deletion strains, locus YNL161W, strain CBK1, hits give low values
  normalized growth: 0.992
S. cerevisiae deletion strains, locus YNL183C, strain NPR1, hits give low values
  normalized growth: 0.378 (active)
S. cerevisiae deletion strains, locus YNL207W, strain RIO2, hits give low values
  normalized growth: 0.989
S. cerevisiae deletion strains, locus YNL222W, strain SSU72, hits give low values
  normalized growth: 0.99
S. cerevisiae deletion strains, locus YNL307C, strain MCK1 (second series), hits give low values
  normalized growth: 0.335 (active)
S. cerevisiae deletion strains, locus YOL078W, strain AVO1, hits give low values
  normalized growth: 1
S. cerevisiae deletion strains, locus YOL136C, strain PFK27, hits give low values
  normalized growth: 0.672 (active)
S. cerevisiae deletion strains, locus YOR061W, strain CKA2, hits give low values
  normalized growth: 0.355 (active)
S. cerevisiae deletion strains, locus YOR119C, strain RIO1, hits give low values
  normalized growth: 0.528 (active)
S. cerevisiae deletion strains, locus YOR231W, strain MKK1, hits give low values
  normalized growth: 0.349 (active)
S. cerevisiae deletion strains, locus YOR329C, strain SCD5, hits give low values
  normalized growth: 1.01
S. cerevisiae deletion strains, locus YPL031C, strain PHO85, hits give low values
  normalized growth: 0.29 (active)
S. cerevisiae deletion strains, locus YPL153C, strain RAD53, hits give low values
  normalized growth: 0.193 (active)
S. cerevisiae deletion strains, locus YPL204W, strain HRR25, hits give low values
  normalized growth: 0.285 (active)
S. cerevisiae deletion strains, locus YPL209C, strain IPL1, hits give low values
  normalized growth: 0.966
S. cerevisiae deletion strains, locus YPL256C, strain CLN2, hits give low values
  normalized growth: 0.604 (active)
S. cerevisiae deletion strains, locus YPR025C, strain CCL1, hits give low values
  normalized growth: 0.975
S. cerevisiae deletion strains, locus YPR106W, strain ISR1, hits give low values
  normalized growth: 0.643 (active)
S. cerevisiae deletion strains, strain TSCII, hits give low values
  normalized growth: 1.01

## Cc1ccc(-n2nc(-c3ccc(OC(F)(F)F)cc3)cc2NC(=O)Nc2ccc(OC(F)(F)F)cc2)cc1C
[1]
  normalized growth: 1
[2]
  normalized growth: 1.02
[3]
  normalized growth: 1.01
[4]
  normalized growth: 1.02
[5]
  normalized growth: 1.01
[6]
  normalized growth: 1.04
[7]
  normalized growth: 1.09
[8]
  normalized growth: 1.01
[9]
  normalized growth: 1.02
[10]
  normalized growth: 1.03
S. cerevisiae deletion strains, locus YKL190W, strain CNB1, hits give low values
  normalized growth: 1.02
[11]
  normalized growth: 1.08
[12]
  normalized growth: 1.02
[13]
  normalized growth: 1.17
[14]
  normalized growth: 1.05
[15]
  normalized growth: 1.02
[16]
  normalized growth: 1.02
[17]
  normalized growth: 1.05
[18]
  normalized growth: 0.996
[19]
  normalized growth: 1.05
[20]
  normalized growth: 1
[21]
  normalized growth: 1.01
[22]
  normalized growth: 1.06
[23]
  normalized growth: 1.08
[24]
  normalized growth: 0.996
[25]
  normalized growth: 1.02
